# Laboratory results reported in ChEMBL document CHEMBL3988442, “University of Dundee, Small-Polar-MMV Screening Library” (2021).
# Hit rate of the full screen: of about 66,000 compounds, about 960 (1.5%) showed an effect of 50% or more. The sample holds strong results, similar compounds and a random draw of the others, so the mix is not that of the screen.
# Tested on: Trypanosoma brucei
# Assay: Trypanosoma brucei 72 hour study
# Assay type: functional, organism-based
# Set-up: scale not given: in the data most compounds retested in dose-response had high values
compound,measurement,setting,value
O=C(c1cccc(Cn2ccnc2)c1)N1CCCC(n2cccn2)C1 (centres undefined),Percent Effect,"30.3 µM, […]",2.699%
Cc1ccc(OCc2nc(CNCC3CN(C)CCO3)cs2)cc1 (centres undefined),Percent Effect,10 µM,77.03%
CCN1CCOC(CNCc2ccc(OCc3ccccn3)cc2)C1 (centres undefined),Percent Effect,10 µM,-32.81%
CN1CCOC(CNCc2ccc(OCc3ccccn3)cc2)C1 (centres undefined),Percent Effect,"30.3 µM, […]",56.06%
same,Percent Effect,"10 mM, 10 mM as filed; unlikely as a test dose",-23.3%
Cc1nc(COc2ccc(CNCC3CN(C)CCO3)cc2)cs1 (centres undefined),Percent Effect,"30.3 µM, […]",-2.349%
Cc1nc(CNCC2CN(C)CCO2)cs1 (centres undefined),Percent Effect,"30.3 µM, […]",3.844%
CN1CCOC(CNCc2cccc(OCc3ccccn3)c2)C1 (centres undefined),Percent Effect,"30 µM, 30.03 µM",-14.98%
Cc1ccc(S(=O)(=O)NCC(C)(C)N)c(F)c1.Cl,Percent Effect,"30 µM, 30.03 µM",-16.31%
Cc1cc(Oc2ccccc2F)nc(C2CCCCN2)n1.Cl.Cl (centres undefined),Percent Effect,"30.3 µM, […]",-25.86%
Cc1nn(C)c(N(C)C)c1CNC1CCc2c(Cl)cccc21.Cl (centres undefined),Percent Effect,"30.3 µM, […]",17.67%
CN(Cc1cn2c(n1)CN(C(=O)CC1CC1)CC2)Cc1ccco1.O=C(O)C(F)(F)F,Percent Effect,"30 µM, 30.03 µM",13.03%
CCc1nnc(NC(=O)c2ccc(C3CCCN3CC(C)C)s2)s1 (centres undefined),Percent Effect,"30.3 µM, […]",-0.9926%
CC(C)CN1CCCC1c1ccc(C(=O)Nc2cn(C)nn2)s1 (centres undefined),Percent Effect,"30.3 µM, […]",0.1891%
CC(C)CN1CCCC1c1ccc(C(=O)Nc2ccc3[nH]nnc3c2)s1 (centres undefined),Percent Effect,"30.3 µM, […]",85.03%
Cc1cnc(NC(=O)c2ccc(C3CCCN3CC(C)C)s2)s1 (centres undefined),Percent Effect,"30.3 µM, […]",0.4974%
CC(C)CN1CCCC1c1ccc(C(=O)Nc2cc[nH]n2)s1 (centres undefined),Percent Effect,"30.3 µM, […]",23.5%
CC(C)CN1CCCC1c1ccc(C(=O)Nc2cccnc2)s1 (centres undefined),Percent Effect,"30.3 µM, […]",100.5%
COCCN(C)C[C@@H]1CN(C(=O)c2ccc3c(c2)OCO3)C[C@@H]1CO,Percent Effect,"30 µM, 30.03 µM",-13.62%
CC(C)Cc1nc(OCC(N)=O)c(C#N)c2c1CCCC2,Percent Effect,"30 µM, 30.03 µM",-29.84%
CCS(=O)(=O)N1CCN(Cc2ccncc2)c2nc(C)ccc2C1.O=C(O)C(F)(F)F.O=C(O)C(F)(F)F,Percent Effect,"30 µM, 30.03 µM",13.64%
COc1cccc2c1OCC(C(=O)NCCc1nc3c(s1)CCC3)C2 (centres undefined),Percent Effect,"30 µM, 30.03 µM",-23.46%
COc1cccc2c1OCC(C(=O)NCc1nc3c(s1)CCCC3)C2 (centres undefined),Percent Effect,"30 µM, 30.03 µM",60.51%
COc1ccc2c(c1)OCC(C(=O)NCc1nc3c(s1)CCCC3)C2 (centres undefined),Percent Effect,"30 µM, 30.03 µM",-46.37%
Cc1ccc2c(c1)C(NC(=O)N(C)C)CC21CCN(C(C)C)CC1.O=C(O)C(F)(F)F (centres undefined),Percent Effect,"30.3 µM, […]",-8.347%
COCCN1CCC2(CC1)CC(NC(=O)C(C)C)c1ccccc1O2.O=C(O)C(F)(F)F (centres undefined),Percent Effect,"30.3 µM, […]",3.771%
CC(NCc1ccc(OCC(N)=O)cc1)c1ccc(Cl)cc1.Cl (centres undefined),Percent Effect,"30.3 µM, […]",-11.6%
CC(NCc1ccc(OCC(N)=O)cc1)c1ccc2c(c1)CCCC2 (centres undefined),Percent Effect,"30.3 µM, […]",58.39%
CC(NCc1ccc(OCC(N)=O)cc1)c1ccc(Cl)c(Cl)c1.Cl (centres undefined),Percent Effect,"30.3 µM, […]",16.7%
O=C(O)C(F)(F)F.O=C(O)C(F)(F)F.O=C(O)C(F)(F)F.c1ccc(CN2CCc3nnc(COc4ccccn4)n3CC2)nc1,Percent Effect,"30 µM, 30.03 µM",1.272%
Cc1ccc(CN2CCn3c(C(=O)N(C)C)cnc3C2)s1.O=C(O)C(F)(F)F,Percent Effect,"30 µM, 30.03 µM",-2.366%
CCCn1c(C)c(CC(=O)NC(C)CO)c2c1CC(C)(C)CC2=O (centres undefined),Percent Effect,"30 µM, 30.03 µM",-12.97%
CCCn1c(C)c(CC(=O)NC)c2c1CC(C)(C)CC2=O,Percent Effect,"30 µM, 30.03 µM",24.04%
CCCn1c(C)c(CC(=O)N[C@H](C)C(=O)OC)c2c1CC(C)(C)CC2=O,Percent Effect,"30 µM, 30.03 µM",85.29%
Nc1cc(N2CCOCC(Cc3ccc4[nH]ccc4c3)C2)ncn1 (centres undefined),Percent Effect,"30.3 µM, […]",67.68%
c1cc(N2CCOCC(Cc3ccc4[nH]ccc4c3)C2)ncn1 (centres undefined),Percent Effect,"30.3 µM, […]",-4.218%
Cc1cc(N2CCOCC(Cc3ccc4[nH]ccc4c3)C2)ncn1 (centres undefined),Percent Effect,"30.3 µM, […]",12.74%
O=C(CC1CC2(CCN(CC3CC3)CC2)Oc2ccccc21)NC1CC1.O=C(O)C(F)(F)F (centres undefined),Percent Effect,"30.3 µM, […]",11.6%
CCC[C@H]1CN(S(=O)(=O)N(C)Cc2ccccc2)C[C@@H]1N,Percent Effect,"30 µM, 30.03 µM",8.364%
CCOCc1ccccc1NC(=O)NC1CCN(CC(F)(F)F)C1 (centres undefined),Percent Effect,"30.3 µM, […]",8.993%
CCOCc1ccccc1NC(=O)NC1CCN(c2ccccc2)C1 (centres undefined),Percent Effect,"30.3 µM, […]",12.17%
CCOCc1ccccc1NC(=O)NC1CCN(C2CCCC2)C1 (centres undefined),Percent Effect,"30.3 µM, […]",99.06%
CN1CCCC(c2ccnc(C(=O)NCC3CC3)c2)C1 (centres undefined),Percent Effect,"30.3 µM, […]",-15.86%
Cn1cc(CN2CCCC3(CCCCN3S(C)(=O)=O)C2)cn1.O=C(O)C(F)(F)F (centres undefined),Percent Effect,"30 µM, 30.03 µM",-25.71%
Cc1cccc(-c2nc(N)nc3c2CN(C(=O)c2cc(C)n[nH]2)C3C)c1 (centres undefined),Percent Effect,"30.3 µM, […]",90.24%
Cc1cccc(-c2nc(N)nc3c2CN(C(=O)c2ccncn2)C3C)c1 (centres undefined),Percent Effect,"30.3 µM, […]",-0.8654%
COCC(=O)N1Cc2c(-c3cccc(C)c3)nc(N)nc2C1C (centres undefined),Percent Effect,"30.3 µM, […]",-11.02%
COCCNc1nc2c(c(NCCc3cccs3)n1)CCNCC2,Percent Effect,"30 µM, 30.03 µM",-24.48%
Cc1ccc(CCNc2nc(-c3ccncc3)nc3c2CCNCC3)o1,Percent Effect,"30.3 µM, […]",-212%
c1csc(CCNc2nc(-c3ccncc3)nc3c2CCNCC3)c1,Percent Effect,"30.3 µM, […]",104%
O=C(C1CCC1)N1CCO[C@H]2[C@H](OCCCn3cccn3)CC[C@@H]21.O=C(O)C(F)(F)F,Percent Effect,"30.3 µM, […]",-14.88%
CC(C)c1nnsc1CN1CCc2[nH]nc(-c3ccc(F)c(F)c3)c2C1,Percent Effect,"30.3 µM, […]",8.442%
CCc1nc(C)sc1CN1CCc2[nH]nc(-c3ccc(F)c(F)c3)c2C1,Percent Effect,"30.3 µM, […]",9.305%
CC(C)c1nnsc1CN1CCc2[nH]nc(-c3ccc(Cl)cc3)c2C1,Percent Effect,"30.3 µM, […]",100.2%
Cn1nc(N2CCCC(C(=O)Nc3nc4ccccc4s3)C2)ccc1=O (centres undefined),Percent Effect,"30 µM, 30.03 µM",-10.15%
Cc1nc(COC[C@@H]2CCC[C@@]23CN(C)CCO3)cs1.O=C(O)C(F)(F)F,Percent Effect,"30 µM, 30.03 µM",42.28%
Cc1nc(C(=O)NC2CCN(CCOc3ccc(Br)cc3)CC2)cs1,Percent Effect,"30.3 µM, […]",34.31%
CCc1nnsc1C(=O)NC1CCN(CCOc2ccc(Br)cc2)CC1,Percent Effect,"30.3 µM, […]",50.82%
Cc1ncc(C(=O)NC2CCN(CCOc3ccc(Br)cc3)CC2)s1,Percent Effect,"30.3 µM, […]",9.7%
CN(C)CC1CN(C(=O)Cc2ccccc2)Cc2nccn2C1.O=C(O)C(F)(F)F (centres undefined),Percent Effect,"30 µM, 30.03 µM",-30.18%
CC(=O)N1CCC2(CCN(C(=O)c3ccc(Cl)c(C(F)(F)F)c3)C2)C1 (centres undefined),Percent Effect,"30 µM, 30.03 µM",28.83%
NC(=O)C1CCCN1Cc1cccc(NC(=O)c2cc(Cl)cc(Cl)c2)c1 (centres undefined),Percent Effect,"30 µM, 30.03 µM",26.87%
NC(=O)C1CCCN1Cc1cccc(NC(=O)c2ccsc2)c1 (centres undefined),Percent Effect,"30 µM, 30.03 µM",12.83%
NC(=O)C1CCN(Cc2cccc(NC(=O)c3ccsc3)c2)CC1,Percent Effect,"30 µM, 30.03 µM",50.19%
